This passage reports Potency results from PubChem BioAssay (NCATS).

This experiment deals with HIV-1 nucleocapsid protein NCp7 (binding to TG oligonucleotide). The experiment is described as follows: HIV Nucleocapsid (AID 346).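 Note: potency is for inhibitors that block NC binding and lower polarization.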 The note with it: HIV-1 NC / fluorescein-TGTGTGTG probe, fluorescence polarization. In a few lines: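 10 nM TG4xF probe with 100 nM nucleocapsid protein in high-salt Hepes pH 7.5 (250mM NaCl) containing 1uM ZnCl2 and reducing agents. Compound inhibition of binding was read as fluorescein polarization after 1 hr at room temperature.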
For orientation: In fluorescence polarisation assays a small probe gives low polarisation when free and higher when bound to something large.

A number with no mark means an inactive call. The rule behind the calls is not given here.
Potency is the fitted concentration of half-maximal effect.

With `COc1ccc2[nH]cc(CCNc3ncnc4ccc(-c5ccoc5)cc34)c2c1`, the Potency was more than 20 µM.

Take `CC(C)CN1CC[C@@]2(CCCN(C(=O)c3cccc(F)c3)C2)C1`: the Potency was more than 20 µM.

For `Cn1c(=O)c(-c2ccc(F)cc2)nc2cnc(N3CCOCC3)nc21`, the Potency is more than 20 µM.
